# Hit rate of the full screen: of about 310,000 compounds, about 14,000 (4.5%) showed an effect of 50% or more. The effect is printed as a negative number. For the sample, strong results were picked, then their nearest neighbours and some compounds at random.
# Target: human ether-à-go-go-related gene (hERG) potassium channel (human, UniProt Q12809)
# Assay: primary screen, population patch clamp on CHO cells stably expressing hERG; higher = less effect of the substance
# 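Further: peak tail current of the secondary pulse compared with the same well before compound.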
# human ether-à-go-go-related gene (hERG) potassium channel, sequence (Q12809 whole entry, looked up): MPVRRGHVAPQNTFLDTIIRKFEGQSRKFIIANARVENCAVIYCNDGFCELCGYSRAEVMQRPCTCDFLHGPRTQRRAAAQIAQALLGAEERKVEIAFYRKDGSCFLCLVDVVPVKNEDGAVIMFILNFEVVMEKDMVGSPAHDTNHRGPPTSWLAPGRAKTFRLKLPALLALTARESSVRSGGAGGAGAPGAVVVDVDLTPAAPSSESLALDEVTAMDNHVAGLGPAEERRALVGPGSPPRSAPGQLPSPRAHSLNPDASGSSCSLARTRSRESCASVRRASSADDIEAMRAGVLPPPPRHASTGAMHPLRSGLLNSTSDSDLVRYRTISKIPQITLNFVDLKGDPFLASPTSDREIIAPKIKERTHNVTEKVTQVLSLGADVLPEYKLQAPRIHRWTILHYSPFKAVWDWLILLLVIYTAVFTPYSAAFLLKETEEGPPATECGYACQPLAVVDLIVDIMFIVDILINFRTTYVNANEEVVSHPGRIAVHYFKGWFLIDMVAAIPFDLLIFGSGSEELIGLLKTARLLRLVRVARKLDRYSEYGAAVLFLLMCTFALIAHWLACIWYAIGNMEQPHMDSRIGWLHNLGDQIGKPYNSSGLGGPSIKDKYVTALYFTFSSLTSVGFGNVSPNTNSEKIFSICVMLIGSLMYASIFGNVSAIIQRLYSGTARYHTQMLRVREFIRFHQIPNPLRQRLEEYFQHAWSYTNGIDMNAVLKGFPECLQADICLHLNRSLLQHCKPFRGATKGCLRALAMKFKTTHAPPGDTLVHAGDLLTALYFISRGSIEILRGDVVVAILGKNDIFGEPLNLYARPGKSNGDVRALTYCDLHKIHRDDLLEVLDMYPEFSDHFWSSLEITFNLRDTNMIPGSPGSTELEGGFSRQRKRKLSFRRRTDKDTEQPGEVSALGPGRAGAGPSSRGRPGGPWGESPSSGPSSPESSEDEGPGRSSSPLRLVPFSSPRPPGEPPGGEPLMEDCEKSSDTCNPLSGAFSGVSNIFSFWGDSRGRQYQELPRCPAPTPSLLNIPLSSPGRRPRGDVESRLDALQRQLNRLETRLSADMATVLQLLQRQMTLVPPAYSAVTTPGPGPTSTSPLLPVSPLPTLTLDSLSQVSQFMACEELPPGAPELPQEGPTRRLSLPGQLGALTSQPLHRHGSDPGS
row,SMILES,"hERG current change (%, negative = inhibition) at 10uM"
1,O=C(NCC1CCCCC1)C1(CC2CC(c3cccc(Br)c3)=NO2)CCNCC1 (stereo not drawn),-24.1%
2,COc1ccc(CC(=O)NC(c2ccccc2)c2ccc(C)cc2)c(OC)c1 (stereo not drawn),11.3%
3,O=C(CSc1ncn[nH]1)Nc1nc(-c2ccccc2)ns1,-7.44%
4,O=C(CSc1nc2c(c(=O)n1-c1ccc(Br)cc1)SCC2)NCC1CCCO1 (stereo not drawn),-60.9%
5,NC(=O)C1CCN(Cc2ccc(OCc3ccccc3)cc2)CC1.O=C(O)C(=O)O,-29.5%
6,Clc1ccc(CN2CCC(c3nc4ccc(Cl)cc4[nH]3)CC2)cc1,-80.7%
7,COCC(C)NCc1cccc2ccccc12.O=C(O)C(=O)O (stereo not drawn),-0.173%
8,O=C(C1CCCN(c2ncnc3c2nc2n3CCCCC2)C1)N1CCN(c2ccc(Cl)cc2)CC1 (stereo not drawn),-54.8%
9,Cn1c(C(=O)NCc2ccccn2)cc2c(=O)n3ccccc3nc21,-1.42%
10,Cc1ccc(Cn2c(Sc3nnc(C)s3)nc3c2c(=O)[nH]c(=O)n3C)cc1,-46.8%
11,O=C(c1ccc([N+](=O)[O-])cc1)N1CCN(C2=NS(=O)(=O)c3ccccc32)CC1,-46.2%
12,CC(O)CNc1cnccn1 (stereo not drawn),8.76%
13,CC(=O)COC(=O)C1=NN(c2ccccc2)C(=O)CC1,23.7%
14,Cc1ccc(-c2c(C#N)c(N)nc3c2CCCCC3)o1,-5.84%
15,O=C1CC(N2CCN(C(c3ccccc3)c3ccccc3)CC2)C(=O)N1 (stereo not drawn),-0.687%
16,Cc1cc(N2CCCC2)n2nc(C)nc2n1,-11.8%
17,CCN(CC)S(=O)(=O)c1ccc(N2CCN(c3ccccc3O)CC2)nc1,-52.8%
18,O=C(NCCc1ccccc1)/C(=C\c1ccc([N+](=O)[O-])cc1)NC(=O)c1ccccc1,-14.6%
19,COc1cccc(/C=N/NC(=O)CNC(=O)c2ccc(S(=O)(=O)N3CCOCC3)cc2)c1OC,-4.96%
20,COc1ccc(NC(=O)CN(C2CCCCC2)S(C)(=O)=O)cc1Cl,-18.4%
21,CCN(Cc1ccncc1)C(=O)c1cc(COc2ccc(OC)cc2Cl)on1,-22.6%
22,CC(C)C(=O)Nc1nc2ccc(S(C)(=O)=O)cc2s1,5.14%
23,CC(=O)Nc1ccc2c(c1)NC(=O)CC2,18.3%
24,CC(=O)Nc1ccc(NC(=O)C(C)OC(=O)C2CC(=O)N(CCc3ccccc3)C2)cc1 (stereo not drawn),14.4%
25,CCCCCC(=O)Nc1cccc(C2=NOC3(C2)C[C@H](C(N)=O)N(C(=O)CCCCC)C3)c1 (stereo partly drawn),-70.7%
26,Cc1cccc(C)c1NC(=O)CN(C)CC(=O)Nc1ccccc1Oc1ccccc1,11.3%
27,Cc1cc(OCC(=O)NC2CCS(=O)(=O)C2)c2c3c(c(=O)oc2c1)CCC3 (stereo not drawn),-3.87%

row,SMILES,"hERG current change (%, negative = inhibition) at 10uM"
1,COc1ccc(S(=O)(=O)NCC2CCCN(Cc3ccccc3Cl)C2)cc1 (stereo not drawn),-37.9%
2,CN1CCC(=O)N([C@H](CN=[N+]=[N-])Cc2ccccc2)CC1,17.9%
3,COc1ccccc1NC(=O)CN1CCC(n2nnc3cc(F)ccc32)CC1,-55.4%
4,Cc1nc(N2CCN(c3ccccn3)CC2)c2c(C)c(C(=O)Nc3ccc(F)cc3F)sc2n1,-57.9%
5,CC(C)(CC(=O)OCC(=O)Nc1ccccc1F)CC1=NS(=O)(=O)c2ccccc2N1,0.85%
6,Cc1ccc(S(=O)(=O)N2CCC(C(=O)OCC(=O)N(C)Cc3ccccc3)CC2)cc1C,-12%
7,Brc1ccc(CSc2nnc(-c3ccccn3)n2Cc2ccco2)cc1,-16.8%
8,Cc1ccc(C)c(N2CCN(S(=O)(=O)c3ccc4c(c3)NC(=O)CO4)CC2)c1,12.7%
9,O=C(COc1ccc(Br)cc1)NCc1ccccn1,-8.53%
10,CCCCn1c(N)c(NCc2ccccc2OC)c(=O)[nH]c1=O,12.2%
11,CC(=O)C1=C(O)C(=O)N(c2ccc(S(=O)(=O)Nc3nccs3)cc2)C1c1ccc([N+](=O)[O-])cc1 (stereo not drawn),10.6%
12,COc1ccc(N2CCC(CNC(=O)Nc3cccc(OC)c3)C2)cc1 (stereo not drawn),-15.7%
13,CCOc1ccc(N(CC(=O)Nc2c(C)n(C)n(-c3ccccc3)c2=O)S(=O)(=O)c2ccccc2)cc1,-55.2%
14,Cl.c1ccc(-c2nc(NCCCn3ccnc3)c3oc4ccccc4c3n2)cc1,-4.89%
15,COc1ccc(CCn2c(N)c(C#N)c3nc4ccccc4nc32)cc1OC,4.14%
16,COc1ccc(C(=O)Nc2ccnn2C2CCN(Cc3cn(C)nc3C)CC2)cc1,17.1%
17,O=S(=O)(/N=C(/c1ccccc1)N1CCOCC1)c1ccc(F)cc1,23.7%
18,CS(=O)(=O)N(CC(=O)NC1CCCCCC1)Cc1ccccc1,-1.26%
19,Clc1ccc(-c2nnc3sc(Cc4cccs4)nn23)c(Cl)c1,-55.7%
20,CCOc1ccc(S(=O)(=O)n2nnc3ccccc32)cc1C,14.6%
21,C=CCn1cccc(C(=O)Nc2ccc(C)c(Cl)c2)c1=O,10%
22,COc1ccc(C(=O)NCCCN2CCOCC2)cc1,-1.82%
23,N#Cc1nc(COc2ccc(F)cc2)oc1NCCCn1ccnc1,-64.2%
24,COC(=O)c1ccc(NC(=O)COc2ccc(S(=O)(=O)N3CCCCC3)cc2)cc1,-9.57%
25,Cc1nc(-n2nnc3ccccc32)c2c3c(sc2n1)CCCC3,-50.1%
26,Cc1c(C=O)cnn1CCC(=O)O,4.76%
27,Cn1cnnc1SCC(=O)NN(c1ccccc1)c1ccccc1,28.6%
